Only some compounds are listed: those with a hit (about 2.8% of all), similar ones and a draw of the others.
WRN inhibitor – WRN helicase (human) inhibition | Q14191 | Potency, µM (series often up to 114 µM), inactives show top-dose activity change, negative = inhibition, most hits filed as inhibitors | 0.46% of 360,000 active | WRN helicase unwinding, fluorescent forked duplex, kinetic; also: potency is read from the fitted curve at half-maximal effect; % is scaled to controls: 0 for no effect and ±100 for the full control effect; nearly all actives have a fitted effect of over 55% in size
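Enzyme (20 nM final) and test compound sit together 15 min at room temperature before substrate addition. Substrate is a single-forked duplex oligonucleotide (100 nM) labelled with fluorophore and quencher, with 2 mM ATP; helicase unwinding raises red fluorescence, read kinetically.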
PI5P4Ka inh – inhibitors of human PI5P4K alpha; 1.2% of 330,000 active; PI5P4Kalpha enzyme, ADP-Glo luminescence, 60 min; hits give low values; AID 652105; P48426; max response, %; active = max response of -50% or lower; inconclusive = between -30% and -50%; inactive = -30% or higher; also: value at the top dose of about 77 µM; % is scaled to controls: 0 for no effect and ±100 for the full control effect
Target sequence (P48426 whole entry, looked up): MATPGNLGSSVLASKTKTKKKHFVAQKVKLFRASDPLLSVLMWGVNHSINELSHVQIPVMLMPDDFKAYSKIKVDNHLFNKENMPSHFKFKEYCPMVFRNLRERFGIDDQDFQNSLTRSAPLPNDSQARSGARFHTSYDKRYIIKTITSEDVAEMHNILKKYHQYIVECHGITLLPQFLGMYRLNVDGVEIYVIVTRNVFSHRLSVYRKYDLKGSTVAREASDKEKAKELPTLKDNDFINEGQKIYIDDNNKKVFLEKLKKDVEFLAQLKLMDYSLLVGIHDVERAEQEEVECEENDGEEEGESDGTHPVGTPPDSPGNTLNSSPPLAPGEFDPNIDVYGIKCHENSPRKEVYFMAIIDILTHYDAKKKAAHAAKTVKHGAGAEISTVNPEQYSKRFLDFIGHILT
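Enzyme plus substrate dispensed, test compounds pinned in, then ATP (5 microM final) added. After 60 min at RT, ADP-Glo reagent 1 for 45 min and reagent 2 for 30 min preceded luminescence imaging.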
Pol eta inh-1 – DNA polymerase eta (human) inhibition; recombinant Pol eta, fluorescent DNA replication assay; Potency, µM (highest dose often 114 µM), for inactives: at the top dose activity change, negative = inhibition, most hits filed as inhibitors; 1.2% of 390,000 active; Q9Y253; also: potency is read from the fitted curve at half-maximal effect; % is scaled to controls: 0 for no effect and ±100 for the full control effect
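Pol eta at 10 nM preincubated with compounds 15 min at room temperature; reaction started with fluorescent substrate (50 nM final) and read kinetically at 0 and 10 min.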
Pol kappa inh-1 – DNA polymerase kappa (human) inhibition; Potency, µM (highest dose often 107 µM), for the others: top-dose activity, negative = inhibition, usual class: inhibitors; Q9UBT6; 0.53% of 400,000 active; purified Pol kappa, fluorescent DNA synthesis assay, 10 min; AID 588579; also: potency is read from the fitted curve at half-maximal effect; % is scaled to controls: 0 for no effect and ±100 for the full control effect
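Readout: fluorescence, taken kinetically at 0 and 10 min. Conditions: 10 nM Pol kappa, 15 min RT compound preincubation, 50 nM substrate final. Controls: enzyme-free buffer wells.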
Pol beta inh – inhibitors of human DNA polymerase beta; P06746; Pol beta primer extension/strand displacement, fluorescence kinetic; Potency, µM (titrated, usually from 114 µM), inactives show at the highest dose activity change, negative = inhibition, actives largely listed as inhibitors; 1.3% of 340,000 active; AID 485314; also: potency is read from the fitted curve at half-maximal effect; % is scaled to controls: 0 for no effect and ±100 for the full control effect
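Homogeneous kinetic assay of primer extension and strand displacement by 10 nM Pol beta, preincubated 15 min at room temperature with compound before 50 nM substrate (final) was added. Read at 0 and 10 min; four-parameter Hill fit.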
POLI inh – blocks human DNA polymerase iota activity; 1% of 390,000 active; Pol iota fluorescent replication assay, 10 min; Potency, µM (top dose mostly 115 µM), inactives show top-dose activity, negative = inhibition, actives largely listed as inhibitors; Q9UNA4; also: potency is read from the fitted curve at half-maximal effect
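Fluorescent replication assay read twice, at 0 min and 10 min after adding 50 nM (final) substrate. Enzyme (10 nM) and compounds were first incubated 15 min at room temperature; enzyme-free buffer wells were negative controls.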
Pol kappa inh-2 – confirmation of human DNA polymerase kappa inhibitors; shares compounds with Pol eta inh-1; purified Pol-kappa, fluorescent strand-displacement substrate; Potency, µM, usual class: inhibitors; 76% of 920 active; AID 720501; also: potency is read from the fitted curve at half-maximal effect
Pol eta inh-2 – Pol eta (human) inhibition, cherry-pick confirmation; shares compounds with Pol eta inh-1; Pol eta primer extension, TAMRA/BHQ fluorescence, 10 min; Potency, µM, actives largely listed as inhibitors; 64% of 2,600 active; AID 720502; also: potency is read from the fitted curve at half-maximal effect
* marks the source's active call; other numbers are inactive results; ? = inconclusive; . = not tested or not shown; [ ] = another dose, or the depositor's remark. Unless noted, calls follow the shape of the dose curve; as a rule, active = well fitted curve in the direction sought with a large enough effect; inconclusive = small, poorly fitted or top-dose-only effect, or another doubt; inactive = no such curve, though single readings can be large; an effect the other way counts as inactive or inconclusive.

SMILES	WRN inhibitor	PI5P4Ka inh	Pol eta inh-1	Pol kappa inh-1	Pol beta inh	POLI inh	Pol eta inh-2	others
O=C(CCl)N1N=C(c2ccco2)CC1c1ccco1 (stereo not drawn)	56µM*	-70*	10µM*	22µM*	25µM*	3.2µM*	60*
O=C(O)c1ccc(Oc2ccc(S(=O)(=O)c3ccc(C(=O)O)c(C(=O)O)c3)cc2)cc1	-4%	?	18µM*	?	?	28µM*	38*	Pol kappa inh-2=19*
CCOC(=O)c1c(NC(=O)/C=C/c2ccc(C(C)C)cc2)sc2c1CCC2	.	.	-2%	-5%	26%	?	.
Cc1ccc(NC(=O)CN2C(=O)N/C(=C/c3ccc(N4CCOCC4)cc3)C2=O)cc1	-29%[57.1 µM]	1	-15%	-3%	-7%	39%	.
CCCN(C)C1CN(Cc2cn(Cc3cc(C)cc(C)c3)nn2)S(=O)(=O)C1 (stereo not drawn)	-2%	1	.	.	.	.	.
O=C(Cc1cccs1)N=Nc1c(O)[nH]c2ccccc12	-12%	-25	-22%	-15%	4%	-15%	.
OCC1CCCCN1CC(O)COC(c1ccc(F)cc1)c1ccc(F)cc1 (stereo not drawn)	4%	2	-16%	-4%	-15%	-6%	.
O=C(O)CC(C(=O)O)c1ccc(OCCCCOc2ccc(C(CC(=O)O)C(=O)O)cc2)cc1 (stereo not drawn)	-14%[11.6 µM]	1	18µM*	79µM*	?	79µM*	9.5*	Pol kappa inh-2=9.5*
CCCSc1nc2sc3c(c2c(=O)n1Cc1ccccc1)CC(C)(CC)OC3 (stereo not drawn)	.	.	-3%	-4%	23%	-2%	.
CCOc1ccc(-c2n[nH]c(C)c2-c2ccccc2OC)c(O)c1	-5%[57.1 µM]	2	-18%	-13%	-9%	-2%	.
O=C1NC(=S)N(C(=O)c2ccc(F)cc2)/C1=C/c1ccccc1	-33%	?	?	-6%	-22%	6%	.
O=C(Cn1nc(C(=O)O)c2ccccc2c1=O)Nc1cccc(S(=O)(=O)N2CCCCCC2)c1	-5%	19	2%	-12%	.	6%	.
O=C(N/N=C/C=C\c1ccco1)c1ccccn1	35µM*	-55*	?	50µM*	?	?	?
N#Cc1c(-c2ccccc2)nc(SCC(=O)Nc2ccc(OC(F)(F)Cl)cc2)[nH]c1=O	0%[11.6 µM]	?	?	5%	22µM*	12%	.	Pol kappa inh-2=?
Cc1nnc(SCC(=O)NCc2ccccc2Cl)[nH]c1=O	-4%	0	-6%	0%	-14%	46%	.
COc1ccc(C)cc1NC(=O)c1ccc2c(c1)C(=O)N(Cc1ccncc1)C2=O	-5%	-7	-1%	-14%	.	19%	.
O=C1CCCN1C(=O)CSc1ncnc2sccc12	?	-25	20µM*	-44%	.	45µM*	76*	Pol kappa inh-2=?
COC/C=C/C1=CC2=CC(=O)C(C)(OC(=O)C3CCCC3)C(=O)C2=CO1 (stereo not drawn)	79µM*	-65*	20µM*	50µM*	40µM*	?	48*
Cc1ccc(-n2c3nc(=O)[nH]c(=O)c-3cc3cc([N+](=O)[O-])ccc32)cc1C	?	-16	20µM*	-7%	-7%	50%	?
CC(=O)N=c1c(C#N)cc2c(=O)n3cccc(C)c3nc2n1Cc1ccco1	-28%[57.1 µM]	-20	32µM*	-22%	?	40µM*	?
CC(C)(C)n1ncc2c(=O)n(Cc3ccc([S+](=O)([O-])N4CCOCC4)cc3)cnc21	.	.	.	-3%	.	-24%	.
O=C(Nc1sc2c(c1C(=O)O)CCC2)C(=O)N1CCOCC1	-22%	?	20µM*	-7%	?	?	?
